Test [1] in a line: NCI Yeast Anticancer Drug Screen. Data for the rad50 strain (AID 155).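 Note: 0% = growth of vehicle-only cultures of the same strain.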 Conditions: S. cerevisiae rad50 strain growth inhibition; at 50.0 µM; active compounds read high. Summed up: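 Yeast carrying a defined DNA repair defect were exposed to test compounds, and growth was compared with vehicle-treated controls to give percent inhibition.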
Test [2] in a line: NCI Yeast Anticancer Drug Screen. Data for the mec2-1 strain (AID 157). Conditions: S. cerevisiae mec2-1 strain, at 50.0 µM, active compounds read high. The method, boiled down: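 Compounds were applied to mec2-1 yeast cells. Their growth was then compared with that of vehicle-treated cultures to give growth inhibition.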
A short description of test [3]: NCI Yeast Anticancer Drug Screen. Data for the sgs1 mgt1 strain (AID 161).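 Note: 0% = growth of cultures given vehicle only.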 The following applies: S. cerevisiae sgs1 mgt1 strain, at 50.0 µM, active compounds read high. The method, boiled down: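 This yeast growth screen uses a strain with defined DNA-repair lesions; compound-treated growth is compared with vehicle-treated growth.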
A short description of test [4]: NCI Yeast Anticancer Drug Screen. Data for the cln2 rad14 strain (AID 165).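 Note: 0% = growth equal to vehicle treated cultures.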 Conditions: S. cerevisiae cln2 rad14 strain, at 50.0 µM, active compounds read high. Summed up:
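Strain: cln2 rad14 yeast, altered in cell cycle control and DNA damage repair. Read-out: growth inhibition vs vehicle.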

Test [5] can be described thus: NCI Yeast Anticancer Drug Screen. Data for the bub3 strain (AID 167). Conditions: S. cerevisiae bub3 mutant strain, at 50.0 µM, active compounds read high. Summed up: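 Compounds were applied to a genetically altered yeast strain carrying a cell-cycle control defect. Growth inhibition was scored against vehicle-treated controls.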
Test [6] can be described thus: NCI Yeast Anticancer Drug Screen. Data for the mlh1 rad18 strain (AID 175). The following applies: S. cerevisiae mlh1 rad18 strain growth inhibition; at 50.0 µM; active compounds read high. Summed up: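 A repair-deficient yeast strain is exposed to test compound, and growth is scored relative to vehicle-treated controls.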

Molecules are shown by their SMILES. This is part of a sample that, as a whole, favours compounds with a hit. Of some 79,000 tested, about 15% had one in any assay. A number with no mark means an inactive call. Active and inactive are the calls of the source. Cut-off read from the data, not from the text of the source: active = growth inhibition above about 70%; inactive = the rest.

Turning to `CCCCCCCCCCCCCCCCCC(=O)NCC[N+](C)(C)C`, the growth inhibition in test [1] is 99% (active); in test [2], 99.5% (active); in test [3] it was 99.4% (active); in test [4] it was 98.8% (active); in test [5] it was 98.8% (active); in test [6] it was 99.2% (active).
Take `C=Cc1cccc([N+](=O)[O-])c1`: the growth inhibition in test [1] is 15.8%; in test [2] it was -0.15%; in test [3], 6.6%; in test [4], 16.5%; in test [5], 19.6%; in test [6], -3.7%.
On to `Cc1cnc(Br)c(Br)c1`, for which the growth inhibition is 2.85% in test [1]; 0.8% in test [2]; 3.45% in test [3]; 15.9% in test [4]; 5.1% in test [5]; 13.1% in test [6].
Turning to `COc1ccc(/C=N/n2cnc3c(sc(=S)n3-c3ccccc3)c2=O)cc1`, the growth inhibition in test [1] is 23%; in test [2], 1.1%; in test [3] it was -8.45%; in test [4], -1.7%; in test [5], -23.7%; in test [6] it was 12.8%.
For the compound `NN1C(=O)Cc2ccc(Cl)cc21`, the growth inhibition in test [1] is 9.1%; in test [2], -0.7%; in test [3] it was -2.9%; in test [4], -33.5%; in test [5], -3.15%; in test [6], 2.1%.
With `O=C1CNC(=O)N1CCCl`, the growth inhibition in test [1] was 19.7%; in test [2], -4.7%; in test [3] it was -7.65%; in test [4], 6.3%; in test [5] it was 6.15%; in test [6], -6.7%.
With `C=C(C)COC(=O)COc1ccc(Cl)cc1`, the growth inhibition in test [1] was 1.05%; in test [2], -32.7%; in test [3] it was -3.5%; in test [4], 0.45%; in test [5], 3.5%; in test [6], 5.45%.
For the compound `O=c1c2c(nc3n1CCC3)OC(c1ccccc1)C2` (stereo not given), the growth inhibition was 0.4% in test [1]; 4.3% in test [2]; -5.9% in test [3]; -44.8% in test [4]; -2.95% in test [5]; 12.6% in test [6].
For the compound `CN(C)c1ccc(/C=C(\C#N)c2c(Br)cccc2Br)cc1`, the growth inhibition is -20.1% in test [1]; -18.8% in test [2]; -3.65% in test [3]; -42.8% in test [4]; 3.1% in test [5]; -14.7% in test [6].
With `Nc1nc(=O)n(C2OC(CO)C(O)C2Cl)cc1I` (stereo not given), the growth inhibition in test [1] is 10.4%; in test [2] it was -3.8%; in test [3], 1.1%; in test [4], -5.1%; in test [5], 7.8%; in test [6], -0.75%.
Consider `CC(C)Cc1ncnc2n[nH]nc12`, for which the growth inhibition in test [1] is 1.65%; in test [2] it was 8.5%; in test [3], 35.5%; in test [4] it was 35.4%; in test [5], 20.4%; in test [6] it was 17.8%.
As to `COC(=O)c1ccccc1N=Cc1ccc(N(CCC#N)S(=O)(=O)c2ccccc2)cc1`, the growth inhibition is -2.05% in test [1]; 13.3% in test [2]; -6.15% in test [3]; 18.2% in test [4]; 20.3% in test [5]; 15.9% in test [6].
As for `Oc1ccc2cc(O)ccc2c1`, the growth inhibition was -5.45% in test [1]; -25.6% in test [2]; -1.7% in test [3]; -7.8% in test [4]; -20.4% in test [5]; -5.85% in test [6].
Consider `CCOc1ccc(NC(=O)C(=O)C(/C(=N/N)C(=O)OC)c2nc3ccc([N+](=O)[O-])cc3[nH]c2=O)cc1` (stereo not given), for which the growth inhibition in test [1] is 6.9%; in test [2], -6%; in test [3], 3.5%; in test [4], 13.3%; in test [5], 7%; in test [6], 21.9%.
Consider `C=CCOC(=O)Nc1cccc(O)c1`, for which the growth inhibition in test [1] was 16.9%; in test [2], -5.95%; in test [3], 3.2%; in test [4], -57.6%; in test [5], -29.6%; in test [6], 1.4%.
Regarding `CCN(CC)c1ncnc2c1nc(C)n2Nc1ccccc1`, the growth inhibition is 13.7% in test [1]; -3.1% in test [2]; 1.3% in test [3]; 7.4% in test [4]; 0.5% in test [5]; -10.7% in test [6].
As for `Clc1ccc(Cl)c(-c2csc(-c3cccnc3)n2)c1`, the growth inhibition in test [1] is 4.95%; in test [2] it was -11.6%; in test [3], 12.5%; in test [4], -34.5%; in test [5] it was 7.6%; in test [6], 17.9%.
Take `O=C(OC(C[n+]1ccccc1)c1ccccc1)c1ccccc1` (stereo not given): the growth inhibition was -0.55% in test [1]; -0.9% in test [2]; 4.5% in test [3]; 14.5% in test [4]; -6.4% in test [5]; 34% in test [6].
In the case of `COCCCOC(=O)COc1ccccc1`, the growth inhibition in test [1] is -11.3%; in test [2], -45.5%; in test [3], -8.65%; in test [4], -12.8%; in test [5] it was 11.9%; in test [6] it was -13.5%.
As to `C(#Cc1ccccc1)/C=C/C(=C\c1ccccc1)c1ccccc1`, the growth inhibition is 6.6% in test [1]; 4.9% in test [2]; -4.9% in test [3]; 11.8% in test [4]; 20.8% in test [5]; 33.5% in test [6].

For the origin of these results see PubChem BioAssay (NCI).
